PubChem BioAssay AID720650 (Broad Institute, 2013)
Unmarked numbers belong to inactive results. Active and inactive are the calls of the source. How the calls were made is not given here.

Test: C difficile toxins, biochemical counterscreen, UDPG substrate absence, confirmatory dose response (AID 720650)
Conditions: series mostly up to 19.5 µM

SMILES: COc1ccc(/C=C2\CCCCC2=O)cc1
- AC50: inactive

SMILES: COc1ccc(C(=O)OCC(=O)Nc2ccc3[nH]c(=O)[nH]c3c2)c(OC)c1OC
- AC50: inactive

SMILES: Oc1ccc(Nc2nc(Cl)nc(NCc3ccco3)n2)cc1
- AC50: inactive

SMILES: Cc1ccc(S(=O)(=O)Oc2cccc(/C=N/n3cnnc3)c2)cc1
- AC50: > 39 µM

SMILES: Cc1nn(C2CC(O)C(O)C(CO)O2)c(=O)[nH]c1=O (centres undefined)
- AC50: inactive

SMILES: O=c1[nH]nc(-c2ccc(F)cc2)cc1Cc1ccccc1
- AC50: inactive

SMILES: CCCNC(=O)C1(C)CCCN(C(=O)c2ccccc2OC(F)(F)F)C1 (centres undefined)
- AC50: inactive

SMILES: Oc1ccccc1-c1cnc2cccnn12
- AC50: > 39 µM

SMILES: C/C(=N\OCC(=O)Nc1nc2ccccc2s1)c1ccccc1
- AC50: inactive

SMILES: Cc1cc(C(=O)Nc2ncc(C)s2)c2ccccc2n1
- AC50: inactive

SMILES: Nc1nc(Nc2ccccc2)n[nH]1
- AC50: > 39 µM

SMILES: COc1ccc(NC(=O)CN(C)C(=O)c2cccc(NS(=O)(=O)c3ccc(Br)cc3)c2)cc1
- AC50: inactive

SMILES: CC12CCC3C(=CCc4cc(O)ccc43)C1CC(=NO)C2O (centres undefined)
- AC50: 19.4 µM (active)

SMILES: Cc1ccc(NS(=O)(=O)c2ccc(C)c(NC(=S)NCCN3CCOCC3)c2)c(C)c1
- AC50: inactive

SMILES: Cc1ccc(CNCCCn2cnc(C(=O)Nc3ccc(C)c(C)c3)n2)o1
- AC50: inactive

SMILES: COc1cccc(/C=C/c2onc(C)c2S(=O)(=O)N2CCC(C(=O)NC3CCCCCC3)CC2)c1
- AC50: inactive

SMILES: c1ccc(OCCSc2nnc3sc4ccccc4n23)cc1
- AC50: 20.6 µM (active)

SMILES: CCCCN(C)c1c(C)nc2ccc(C(=O)NCc3cccs3)cn12
- AC50: 20.4 µM (active)

SMILES: COC(=O)C1=C(c2ccc(F)cc2OCc2ccccc2)C[C@@H]2CC[C@H]1N2C(=O)N1CCCC1
- AC50: inactive

SMILES: O=C(O)c1cccnc1SCc1ccccc1Cl
- AC50: inactive

SMILES: CN(c1ccc(O)cc1)c1nc(-c2cccnc2)cs1
- AC50: inactive

SMILES: Cc1cc(C)nc(NC(N)=NCCc2ccccc2)n1
- AC50: > 39 µM

SMILES: O=C(CCn1cnc2ccccc21)N/N=C/c1ccc(O)cc1
- AC50: 12.2 µM (active)

SMILES: O=C(CN1C(=O)CCC1=O)NNc1ccc2ccccc2c1
- AC50: < 0.16 µM (active)

SMILES: Oc1ccc(Cc2ccccc2Cl)c(O)c1
- AC50: > 39 µM

SMILES: CCc1[nH]c(=O)c(C#N)c2c1CCCC2
- AC50: inactive

SMILES: COc1ccc(S(=O)(=O)Nc2ccc3oc(C)c(C(=O)O)c3c2)cc1
- AC50: > 39 µM

SMILES: CCOc1ccccc1/C=C/c1onc(C)c1S(=O)(=O)N1CCC(C(=O)NC)CC1
- AC50: inactive

SMILES: Cc1scc(C(=O)N2CCN(c3ccc(Cl)cc3)CC2)c1C
- AC50: inactive

SMILES: O=C(NN=Cc1cc(Br)c(O)c(Br)c1)c1ccccc1NS(=O)(=O)c1cccs1
- AC50: inactive

SMILES: CCOC(=O)c1cc([N+](=O)[O-])sc1N
- AC50: inactive

SMILES: COc1ccc(NC(=O)Nc2nc(C)cc(C)n2)c(OC)c1
- AC50: inactive

SMILES: CCOc1ccc(C(CC(=O)O)NC(=O)C23CC4CC(CC(C4)C2)C3)cc1OC (centres undefined)
- AC50: inactive

SMILES: Cc1ccc(Cc2c(-c3ccc(C)cc3)nc3ccc(Cl)cn23)cc1
- AC50: inactive

SMILES: CCn1c(C)nc2cc(C(=O)N/N=C/c3ccc(O)cc3)ccc21
- AC50: 15.1 µM (active)

SMILES: CSc1nc(Cl)cc(Nc2ccc(O)cc2)n1
- AC50: inactive

SMILES: Cc1ccc(/C=C/c2onc(C)c2S(=O)(=O)N2CCC(C(=O)NC(C)(C)C)CC2)cc1
- AC50: inactive

SMILES: O=C(C[C@@H]1C[C@@H]2c3cc(NC(=O)c4ccc5c(c4)OCO5)ccc3O[C@@H]2[C@@H](CO)O1)NCc1cccc(F)c1
- AC50: inactive

SMILES: Cn1cnnc1SCC(=O)NC1CCCCC1
- AC50: inactive
